Compounds without any hit were thinned out: in the full panel of roughly 83,000, 20% have a hit.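 Cell lines were cultured in 96-well plates, exposed to a single compound concentration, and assessed for percent growth 48 hours later.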 Active and inactive are the calls of the source. How the source made its calls: active means growth percent below 10; inactive means the rest.
What was measured:
Assay in all cases: NCI-60 one-dose screen, 48 h (100 = growth as untreated, 0 = no growth, -100 = all killed)
Details in all cases: 10 µM unless noted
SK-MEL-2 melanoma = test system: SK-MEL-2 melanoma
EKVX NSCLC = test system: EKVX NSCLC
SN12C renal = test system: SN12C renal
UO-31 renal = test system: UO-31 renal
TK-10 renal = test system: TK-10 renal
ACHN renal = test system: ACHN renal
CAKI-1 renal = test system: CAKI-1 renal
A498 renal = test system: A498 renal
CCRF-CEM leukemia = test system: CCRF-CEM leukemia
MOLT-4 leukemia = test system: MOLT-4 leukemia
SR leukemia = test system: SR leukemia
RPMI-8226 leukemia = test system: RPMI-8226 leukemia
OVCAR-8 ovarian = test system: OVCAR-8 ovarian
OVCAR-5 ovarian = test system: OVCAR-5 ovarian
OVCAR-4 ovarian = test system: OVCAR-4 ovarian
SK-OV-3 ovarian = test system: SK-OV-3 ovarian
IGROV1 ovarian = test system: IGROV1 ovarian
OVCAR-3 ovarian = test system: OVCAR-3 ovarian
HS 578T breast = test system: HS 578T breast
NCI/ADR-RES ovarian = test system: NCI/ADR-RES ovarian

Measured: growth

O=C(c1ccc(Nc2nccc(NCCCNc3ccnc4cc(Cl)ccc34)n2)cc1)N1CCCCC1
active: SR leukemia -2.26%
inactive: SK-MEL-2 melanoma 64.5% | EKVX NSCLC 57% | SN12C renal 34.3% | UO-31 renal 82.3% | TK-10 renal 73.2% | ACHN renal 79.9% | CAKI-1 renal 89.9% | A498 renal 69.1% | CCRF-CEM leukemia 37.1% | MOLT-4 leukemia 25.3% | RPMI-8226 leukemia 81% | OVCAR-8 ovarian 34% | OVCAR-5 ovarian 71.2% | OVCAR-4 ovarian 48.4% | SK-OV-3 ovarian 66.7% | IGROV1 ovarian 39.7% | OVCAR-3 ovarian 37.7% | HS 578T breast 84.8% | NCI/ADR-RES ovarian 92.6%

O=C(CCCOc1ccc(Br)cc1)Nc1ncc(Cc2ccc(F)cc2)s1
inactive: SK-MEL-2 melanoma 93.3% | EKVX NSCLC 77% | SN12C renal 82.7% | UO-31 renal 62.6% | TK-10 renal 86.5% | ACHN renal 72.9% | CAKI-1 renal 37% | A498 renal 76.7% | CCRF-CEM leukemia 64.4% | MOLT-4 leukemia 73.8% | SR leukemia 22.6% | RPMI-8226 leukemia 77.6% | OVCAR-8 ovarian 91.5% | OVCAR-5 ovarian 79.4% | OVCAR-4 ovarian 68.7% | SK-OV-3 ovarian 81.7% | IGROV1 ovarian 78.5% | OVCAR-3 ovarian 81% | HS 578T breast 74.3% | NCI/ADR-RES ovarian 73.6%

COc1cc2c(cc1OCCCOC1=C=C=C(c3ccc4c(c3)c3cc(-c5ccc(OCCCOc6cc7c(cc6OC)C(=O)N6CCC[C@H]6C=N7)cc5)ccc3n4S(=O)(=O)c3ccc(C)cc3)C=C1)N=C[C@@H]1CCCN1C2=O
inactive: EKVX NSCLC 94.5% | UO-31 renal 39.1% | TK-10 renal 221% | A498 renal 76.9% | CCRF-CEM leukemia 40.3% | RPMI-8226 leukemia 17.9% | OVCAR-8 ovarian 23.9% | OVCAR-5 ovarian 113% | OVCAR-4 ovarian 58.2% | SK-OV-3 ovarian 93.7% | IGROV1 ovarian 14% | NCI/ADR-RES ovarian 94%
active: SK-MEL-2 melanoma -20.6% | SN12C renal -17.2% | ACHN renal 7.74% | CAKI-1 renal -19.8% | MOLT-4 leukemia -11.6% | SR leukemia -74% | OVCAR-3 ovarian 0.652% | HS 578T breast 2.22%

CC(=O)c1c(C)nc(SCC(=O)Nc2ccc(Cl)cc2)n1-c1ccc(Cl)cc1
inactive: SK-MEL-2 melanoma 94% | EKVX NSCLC 95.5% | SN12C renal 87% | UO-31 renal 80.9% | TK-10 renal 99.5% | ACHN renal 93.7% | CAKI-1 renal 81.7% | A498 renal 83.2% | CCRF-CEM leukemia 87.5% | MOLT-4 leukemia 64.1% | SR leukemia 90.6% | RPMI-8226 leukemia 71.1% | OVCAR-8 ovarian 89.3% | OVCAR-5 ovarian 99.1% | OVCAR-4 ovarian 102% | SK-OV-3 ovarian 85.9% | IGROV1 ovarian 97.9% | OVCAR-3 ovarian 99.4% | HS 578T breast 79.4% | NCI/ADR-RES ovarian 89.2%
